Experimental findings from PubChem BioAssay (NCATS) are described below.

Test [1] relates to MCC-13. The experiment in a line: qHTS assay to identify novel small-molecules to repurpose for Merkel cell carcinoma treatment (AID 1296009). Also: nearly all actives have a fitted effect of over 60% in size. Also: potency is read from the fitted curve at half-maximal effect. To be noted: MCC and control cell lines, CellTiter-Glo viability, 72 h; series mostly up to 46 µM. Put shortly:
(§1)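 Cells were incubated with compound for 72 hr at 37 degree celsius before CellTiter-Glo addition. Luminescence was normalized with no-cell wells as full cytotoxicity and DMSO as baseline.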
On the technique in general: qHTS replaces the single test concentration by a dilution series.

The test system of test [2] is MCC-26. The description is as above. As to conditions: MCC and control cell lines, CellTiter-Glo viability, 72 h; series mostly up to 46 µM. Put shortly: as §1
In general terms: In ATP-based viability assays light output follows the ATP content of the culture.

Test [3] relates to MKL-1. Described as above. To be noted: MCC and control cell lines, CellTiter-Glo viability, 72 h; series mostly up to 46 µM. Put shortly: as §1
Test [4] deals with MKL-2. The description is as above. As to conditions: MCC and control cell lines, CellTiter-Glo viability, 72 h; series mostly up to 46 µM. Put shortly:
as §1

For test [5], the system named is UISO. The description is as above. To be noted: MCC and control cell lines, CellTiter-Glo viability, 72 h; series mostly up to 46 µM. Put shortly:
as §1

Test [6] has as its system WaGa. The description is as above. To be noted: MCC and control cell lines, CellTiter-Glo viability, 72 h; series mostly up to 46 µM. Put shortly:
as §1

The subject of test [7] is C33A. The experiment in a line: Primary qHTS to identify gynecologic anti-cancer compounds using libraries of approved drugs and bioactive compounds (AID 1345084). Also: nearly all actives have a fitted effect of over 55% in size. To be noted: Gynecologic cancer cell panel viability, ATPlite luminescence, 48 h; series mostly up to 57.5 µM. In short, it runs like this: (§2)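 Cytotoxicity screen measuring ATP content by luciferase luminescence. Each compound is applied at five concentrations for 48 h at 37 C with 5% CO2.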

Test [8] concerns CASKI. The test is described as above. As to conditions: Gynecologic cancer cell panel viability, ATPlite luminescence, 48 h; series mostly up to 57.5 µM. Put shortly: as §2
Test [9] has as its system Es-2. The description is as above. As to conditions: Gynecologic cancer cell panel viability, ATPlite luminescence, 48 h; series mostly up to 57.5 µM. Put shortly: as §2
Test [10] relates to HeLa. The test is described as above. As to conditions: Gynecologic cancer cell panel viability, ATPlite luminescence, 48 h; series mostly up to 57.5 µM. In short, it runs like this: as §2
The test system of test [11] is Hek293T. The description is as above. To be noted: Gynecologic cancer cell panel viability, ATPlite luminescence, 48 h, control line for the selectivity index; series mostly up to 57.5 µM. In short, it runs like this:
as §2

The subject of test [12] is JEG-3. The test is described as above. To be noted: Gynecologic cancer cell panel viability, ATPlite luminescence, 48 h; series mostly up to 57.5 µM. In short, it runs like this:
as §2

Test [13] concerns OV90. The test is described as above. As to conditions: Gynecologic cancer cell panel viability, ATPlite luminescence, 48 h; series mostly up to 57.5 µM. Put shortly:
as §2

Test [14] concerns PA-1. The test is described as above. To be noted: Gynecologic cancer cell panel viability, ATPlite luminescence, 48 h; series mostly up to 57.5 µM. Put shortly:
as §2

The subject of test [15] is SKOV3. The description is as above. To be noted: Gynecologic cancer cell panel viability, ATPlite luminescence, 48 h; series mostly up to 57.5 µM. In short, it runs like this: as §2
In test [16] the test system is Tov-21-G. The test is described as above. To be noted: Gynecologic cancer cell panel viability, ATPlite luminescence, 48 h; series mostly up to 57.5 µM. In short, it runs like this: as §2
The test system of test [17] is Tov112D. The test is described as above. As to conditions: Gynecologic cancer cell panel viability, ATPlite luminescence, 48 h; series mostly up to 57.5 µM. Put shortly: as §2
A short description of test [18]: qHTS assay to identify inhibitors of the type 1 interferon - major histocompatibility complex class I in skeletal muscle: Counter screen cell viability and HiBit confirmation (AID 1347412). Also: nearly all actives have a fitted effect of over 60% in size. As to conditions: iHSKM muscle cells + IFN-b, HiBiT or CellTiter-Glo, 24 h; Potency: HiBiT; Viability, at 45.9 µM (top of the series). Put shortly:
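Luminescence read-out: Nano-Glo HiBiT lytic signal from C-terminally HiBiT-tagged HLA-B in CRISPR-edited human myoblasts, plus CellTiter Glo ATP as viability counter screen. IFN-beta 4.0 ng/ml; 24 hrs treatment at 37 C, 5% CO2.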

The nature of test [19]: Drug repurposing screens with cells derived from glioblastoma tumor samples (AID 1345199). Also: nearly all actives have a fitted effect of over 40% in size. As to conditions: GBM patient neurospheres viability, ATP luminescence, 48 h; Potency: tumour line A; series mostly up to 46.1 µM. Put shortly:
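Four patient lines of CD133+ GBM neurospheres were screened at several concentrations; hits were retested in those lines plus three slower-growing GBM lines, using 48-hour treatment and ATP-based viability.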

The structures appear in SMILES notation. Records with an inconclusive call do not appear. Calls of active or inactive are those of the source. Calls follow the shape of the dose curve; as a rule, active = well fitted curve in the direction sought with a large enough effect; inconclusive = small, poorly fitted or top-dose-only effect, or another doubt; inactive = no such curve, though single readings can be large; an effect the other way counts as inactive or inconclusive.

Regarding `CC(O)(C#Cc1ccc2c(c1)N(c1nc(N)ncc1Cl)CC2)c1nccs1` (stereo not given), the Potency result in test [1], in [2], in [3], in test [4], in test [5] and in [6] was “inactive” throughout. Also, the Potency entry in test [7], in [8], in test [9], in [10], in test [11] and in test [12] was “inactive” throughout. The Potency result in test [13], in test [14], in test [15], in test [16] and in [17] was “inactive” each time.

On to `C[C@](Cc1c[nH]c2ccccc12)(NC(=O)OC1C2CC3CC(C2)CC1C3)C(=O)NC[C@H](NC(=O)CCC(=O)O)c1ccccc1` (stereo not given in full), for which the Potency entry in test [1], in test [2], in test [3], in [4], in test [5] and in test [6] was “inactive” each time.

In the case of `O=C(C=Cc1ccc(CN(CCO)CCc2c[nH]c3ccccc23)cc1)NO`, the Potency is 1.66 µM (active) in test [1]; 1.18 µM (active) in test [2]; 0.418 µM (active) in [3]; 0.105 µM (active) in [4]; 1.18 µM (active) in [5]; 0.105 µM (active) in test [6].

With `O=C1NC(=O)C(=Cc2ccc3nccc(-c4ccncc4)c3c2)S1`, the Potency in test [1] is 1.87 µM (active); in test [2], 2.96 µM (active); in [3], 1.48 µM (active); in [4], 0.469 µM (active); in test [5], 0.743 µM (active); in [6] it was 0.833 µM (active).

Consider `Cc1ccccc1C(=O)Nc1ccc(C(=O)N2CCCC(O)c3cc(Cl)ccc32)c(C)c1` (stereo not given), for which the Potency result in [1], in [2], in [3], in test [4], in test [5] and in test [6] was “inactive” throughout. Besides, the Potency result in [7], in test [8], in [9], in test [10], in test [11] and in test [12] was “inactive” each time. The Potency entry in test [14], in test [15], in test [16] and in test [17] was “inactive” each time.

Regarding `CC(=O)O[C@H]1C[C@@H]2CC[C@H]3[C@H]4C[C@H]([N+]5(C)CCCCC5)[C@@H](OC(C)=O)[C@@]4(C)CC[C@@H]3[C@@]2(C)C[C@H]1[N+]1(C)CCCCC1`, the Potency result in test [1], in test [2], in test [3], in test [4], in [5] and in [6] was “inactive” in each case.

As to `C#C[C@]1(O)CC[C@@H]2[C@@H]3CCC4=CC(=O)CC[C@@H]4[C@H]3CC[C@@]21CC`, the Potency entry in [1], in [2], in [3], in test [4], in test [5] and in test [6] was “inactive” throughout.

Turning to `c1ccc2c(Oc3nc(Nc4ccc(N5CCOCC5)cc4)c4ncn(C5CCCCC5)c4n3)cccc2c1`, the Potency result in [1], in test [2], in test [3], in [4], in [5] and in test [6] was “inactive” each time. Further, the Potency entry in test [7], in test [8], in test [9], in [10], in [11] and in test [12] was “inactive” each time. The Potency entry in test [13], in test [14], in test [15], in [16] and in [17] was “inactive” in each case.

Consider `CCCCC(=O)O[C@]1(C(=O)CO)[C@@H](C)C[C@H]2[C@@H]3CCC4=CC(=O)C=C[C@]4(C)[C@@]3(F)[C@@H](O)C[C@@]21C`, for which the Potency entry in test [1], in test [2], in test [3], in [4], in [5] and in test [6] was “inactive” throughout. Besides, the Potency result in test [7], in test [8], in test [9], in [10], in test [11] and in [12] was “inactive” each time. Also, the Potency result in [13], in [14], in test [16], in [17] and in [18] was “inactive” each time.

Regarding `CCC[C@H]1C[C@H](C(=O)N[C@@H]([C@@H]2O[C@@H](SC)[C@@H](O)[C@@H](O)[C@@H]2O)[C@H](C)Cl)N(C)C1`, the Potency result in [1], in test [2], in test [3], in test [4], in [5] and in test [6] was “inactive” in each case. Further, the Potency entry in test [7], in test [8], in test [9], in [10], in [11] and in test [12] was “inactive” throughout. Besides, the Potency result in test [13], in [14] and in test [17] was “inactive” throughout.

Take `C[C@H](NC(=O)C(C#N)=Cc1cccc(Br)n1)c1ccccc1`: the Potency entry in test [1], in [2], in test [3] and in [6] was “inactive” in each case.

For `Nc1ccn(C[C@@H](CO)OCP(=O)(O)O)c(=O)n1`, the Potency entry in test [1], in test [2], in test [3], in test [4], in [5] and in [6] was “inactive” throughout. Also, the Potency result in test [19] is “inactive”.

Take `O=C(O)C(=O)Nc1cccc(C2=NN=N[N]2)c1`: the Potency entry in test [1], in test [2], in test [3], in test [4], in test [5] and in test [6] was “inactive” each time. The Potency entry in [19] was “inactive”.

For the compound `CN[C@@H]1C[C@H]2O[C@@](C)([C@H]1OC)n1c3ccccc3c3c4c(c5c6ccccc6n2c5c31)C(=O)N[C@H]4O`, the Potency in [1] is 0.332 µM (active); in test [2] it was 1.66 µM (active); in test [3] it was 5.26 µM (active); in test [5] it was 1.87 µM (active); in [6] it was 1.32 µM (active).

Consider `COc1cc2c(cc1OC)[C@@H]1C(=O)c3ccc4c(c3O[C@@H]1CO2)C=CC(C)(C)O4`, for which the Potency entry in test [1] and in test [2] was “inactive” each time. The Potency was 1.87 µM (active) in test [3], 0.935 µM (active) in test [4] and 0.662 µM (active) in test [6].
